We go through 30 compounds from PubChem BioAssay (NCATS).

SMILES strings stand for the structures. Records with an inconclusive call do not appear. Active and inactive are the calls of the source. Unless noted, the call rests on the fitted dose curve; in most records, active means well fitted curve in the direction sought with a large enough effect; inconclusive means small, poorly fitted or top-dose-only effect, or another doubt; inactive means no such curve, though single readings can be large; an effect the other way counts as inactive or inconclusive.

Assay [1] can be described thus: qHTS to identify inhibitors of the type 1 interferon - major histocompatibility complex class I in skeletal muscle: primary screen against the NCATS Mechanism Interrogation Plate v5.0 (MIPE) Libary (AID 1347411).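 Further: plate controls were vehicle for no effect and reference inhibitor for full effect; nearly all actives have a fitted effect of over 65% in size.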 In outline: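 Cells were genome-edited human myoblasts carrying a HiBit tag on endogenous HLA-B. They were treated with IFN-beta (4.0 ng/ml) and titrated compounds (top 46 uM) for 24 hrs before lytic HiBiT detection.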
Background: Quantitative high-throughput screening tests each substance at several concentrations.

Assay [2] addresses Calcium and integrin-binding protein 1 (Homo sapiens) (UniProt Q99828). Nature of the assay: Primary qHTS for Identification of Calcium Integrin Binding Protein 1 (CIB1) Competitor (AID 1508620).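 Further: GST tagged CIB1 binding a fluorescein labelled alphaIIb integrin peptide tracer; top concentration of the series differs between compounds; on the % scale 0 is the no-effect control and ±100 the full control effect.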 In outline:
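Fluorescence polarization competition: CIB1-GST (1 uM final) preincubated with compound 15 min at room temperature, then FITC-labeled alphaIIb peptide (100 nM final) added for another 15 min. Polarization read at Ex 480/Em 540.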

Assay [3] addresses Cytochrome P450 2D6 (Homo sapiens) (UniProt P10635). Nature of the assay: Cytochrome P450 family 2 subfamily D member 6 (CYP2D6) small molecule antagonists: luciferase biochemical (cell-free) qHTS assay (AID 1645840; active means well fitted curve in the direction sought with a large enough effect in the repeat runs; an effect the other way counts as inactive or inconclusive; further: nearly all actives have a fitted effect of over 55% in size; further: potency means the concentration at half of the fitted maximal effect; on activity change, negative = inhibition: on the % scale 0 is the no-effect control and ±100 the full control effect). In outline: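 P450-Glo luminescent screen: recombinant CYP2D6 enzyme–proluciferin substrate mix preincubated with compound 10 min at room temperature, then NADPH regeneration added for 1 h at room temperature. Detection reagent added for 20 min; luciferin light read as relative luminescence units.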

The target in assay [4] is Cytochrome P450 2C9 (Homo sapiens) (UniProt P11712). The experiment in a line: Cytochrome P450 family 2 subfamily C member 9 (CYP2C9) small molecule antagonists: luciferase biochemical (cell-free) qHTS assay (AID 1645842; active means well fitted curve in the direction sought with a large enough effect in the repeat runs; an effect the other way counts as inactive or inconclusive; further: nearly all actives have a fitted effect of over 55% in size; further: potency means the concentration at half of the fitted maximal effect; on activity change, negative = inhibition: on the % scale 0 is the no-effect control and ±100 the full control effect). The method, boiled down: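 Luminescence, after 20 min with luciferin detection reagent, reflected CYP2C9 turnover during a 1 h NADPH-driven reaction at 37C. Enzyme-substrate mix contained 0.4% bovine serum albumin and was preincubated with compound 10 min at room temperature.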
Sequence of Cytochrome P450 2C9 (Homo sapiens) (P11712 whole entry, looked up): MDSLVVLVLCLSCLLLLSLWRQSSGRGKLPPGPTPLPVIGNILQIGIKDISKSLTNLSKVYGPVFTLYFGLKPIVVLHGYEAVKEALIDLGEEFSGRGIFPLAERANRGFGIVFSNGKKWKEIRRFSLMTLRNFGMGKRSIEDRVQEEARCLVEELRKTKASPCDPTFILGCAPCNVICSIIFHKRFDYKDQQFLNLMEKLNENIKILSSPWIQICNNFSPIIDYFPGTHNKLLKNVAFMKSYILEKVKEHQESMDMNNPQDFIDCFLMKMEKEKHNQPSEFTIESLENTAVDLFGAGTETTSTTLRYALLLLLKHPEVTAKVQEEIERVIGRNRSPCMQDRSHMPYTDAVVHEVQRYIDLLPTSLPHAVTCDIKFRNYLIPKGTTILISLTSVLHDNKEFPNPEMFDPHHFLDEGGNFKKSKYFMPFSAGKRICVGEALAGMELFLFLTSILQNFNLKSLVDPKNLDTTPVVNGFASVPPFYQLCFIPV

Assay [5] in a line: Primary qHTS for inhibitors of nuclear receptor binding SET domain protein 2 (NSD2) in an isogenic RCH-ACV NSD2 p.E1099K mutant (9B) (AID 1645876). Further: nearly all actives have a fitted effect of over 70% in size.
Assay [6] is described as follows: Primary qHTS for inhibitors of nuclear receptor binding SET domain protein 2 (NSD2) in an RCH-ACV wild type WT cells (2C) (AID 1645877). Further: nearly all actives have a fitted effect of over 70% in size. Further: potency means the concentration at half of the fitted maximal effect.
The target of assay [7] is Catechol O-methyltransferase (Homo sapiens) (UniProt P21964). Nature of the assay: Confirmatory Screen for Target Class Profiling of Small Molecule Inhibitors of Methyltransferases (AID 1745852). On activity change, negative = inhibition: on the % scale 0 is the no-effect control and ±100 the full control effect. Particulars: MTase-Glo luminescence, SAH detection, recombinant enzyme; measured here: COMT max response; stronger effect = lower value.
Sequence of Catechol O-methyltransferase (Homo sapiens) (P21964 whole entry, looked up): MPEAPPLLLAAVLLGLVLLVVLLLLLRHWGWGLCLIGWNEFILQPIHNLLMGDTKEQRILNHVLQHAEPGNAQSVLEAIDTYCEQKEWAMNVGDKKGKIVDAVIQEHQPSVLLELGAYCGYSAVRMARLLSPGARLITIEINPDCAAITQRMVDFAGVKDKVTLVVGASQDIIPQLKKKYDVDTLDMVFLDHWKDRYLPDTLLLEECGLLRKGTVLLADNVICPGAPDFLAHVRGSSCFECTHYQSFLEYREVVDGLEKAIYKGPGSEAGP
Assay [8] addresses Guanidinoacetate N-methyltransferase (Homo sapiens) (UniProt Q14353). The description is as above. Particulars: MTase-Glo luminescence, SAH detection, recombinant enzyme; activity change, negative = inhibition: at 57.3 µM (top of the series) unless noted.
Assay [9] concerns the target Nicotinamide N-methyltransferase (Homo sapiens) (UniProt P40261). Described as above. To be noted: MTase-Glo luminescence, SAH detection, recombinant enzyme; measured here: NNMT max response; stronger effect = lower value.
For assay [10], the target named is Phenylethanolamine N-methyltransferase (Homo sapiens) (UniProt P11086). The assay is described as above. To be noted: MTase-Glo luminescence, SAH detection, recombinant enzyme; measured here: PNMT max response; stronger effect = lower value.
Sequence of Phenylethanolamine N-methyltransferase (Homo sapiens) (P11086 whole entry, looked up): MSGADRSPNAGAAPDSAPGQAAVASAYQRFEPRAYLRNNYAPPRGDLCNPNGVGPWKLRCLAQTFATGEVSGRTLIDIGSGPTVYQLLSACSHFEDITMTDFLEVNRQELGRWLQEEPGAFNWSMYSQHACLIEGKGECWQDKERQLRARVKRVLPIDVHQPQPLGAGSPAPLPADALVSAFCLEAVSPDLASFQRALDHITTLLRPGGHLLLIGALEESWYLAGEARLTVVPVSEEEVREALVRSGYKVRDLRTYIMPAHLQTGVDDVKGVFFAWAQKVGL
In assay [11] the target is Calcium and integrin-binding protein 1 (Homo sapiens) (UniProt Q99828). The experiment in a line: Confirmatory qHTS for Identification of Calcium Integrin Binding Protein 1 (CIB1) Competitor (AID 1508617). Further: potency means the concentration at half of the fitted maximal effect; nearly all actives have a fitted effect of over 65% in size. Particulars: CIB1 binding competition assay, biochemical qHTS. In outline: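 Binding competition between test compounds and fluorescent alphaIIb peptide for 1 uM CIB1-GST is monitored by FP at 480/540 nm. Final compound range is up to 114 uM; unlabeled peptide serves as reference competitor.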
Sequence of Calcium and integrin-binding protein 1 (Homo sapiens) (Q99828 whole entry, looked up): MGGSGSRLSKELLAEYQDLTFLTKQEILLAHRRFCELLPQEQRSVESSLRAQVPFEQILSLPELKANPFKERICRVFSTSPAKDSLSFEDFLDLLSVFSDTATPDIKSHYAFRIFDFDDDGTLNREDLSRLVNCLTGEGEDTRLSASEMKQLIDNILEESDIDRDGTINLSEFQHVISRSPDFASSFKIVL

Sequence of Cytochrome P450 2D6 (Homo sapiens) (P10635 whole entry, looked up): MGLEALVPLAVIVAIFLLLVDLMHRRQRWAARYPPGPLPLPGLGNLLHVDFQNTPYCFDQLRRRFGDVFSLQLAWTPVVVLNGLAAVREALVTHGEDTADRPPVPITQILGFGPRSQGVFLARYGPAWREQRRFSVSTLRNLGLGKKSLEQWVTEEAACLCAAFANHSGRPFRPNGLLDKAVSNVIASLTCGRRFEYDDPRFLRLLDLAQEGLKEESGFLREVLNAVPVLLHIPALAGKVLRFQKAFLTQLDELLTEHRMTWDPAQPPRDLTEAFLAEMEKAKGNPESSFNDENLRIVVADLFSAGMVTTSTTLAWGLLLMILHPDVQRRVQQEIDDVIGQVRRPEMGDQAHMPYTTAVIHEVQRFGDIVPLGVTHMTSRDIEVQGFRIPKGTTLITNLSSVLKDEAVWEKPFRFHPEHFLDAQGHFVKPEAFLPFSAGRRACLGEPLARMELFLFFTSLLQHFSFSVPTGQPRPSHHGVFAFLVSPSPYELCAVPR
Sequence of Nicotinamide N-methyltransferase (Homo sapiens) (P40261 whole entry, looked up): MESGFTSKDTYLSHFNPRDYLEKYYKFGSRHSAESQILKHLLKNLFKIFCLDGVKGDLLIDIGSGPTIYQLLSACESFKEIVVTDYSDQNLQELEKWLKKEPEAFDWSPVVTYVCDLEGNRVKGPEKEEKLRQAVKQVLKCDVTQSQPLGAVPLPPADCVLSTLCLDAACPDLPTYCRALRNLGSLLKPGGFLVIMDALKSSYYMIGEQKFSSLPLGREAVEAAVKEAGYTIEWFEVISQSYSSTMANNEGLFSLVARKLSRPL

On to `Nc1ncnc2c1C(=O)N(c1ccc(C3CCC(CC(=O)O)CC3)cc1)CCO2` (stereo not drawn), for which, in [1], the outcome is “inactive”. For the same compound, the Potency result in assay [2], in assay [3], in assay [4], in assay [5] and in assay [6] was “inactive” in each case.
Regarding `Cc1ncc(Cl)cc1NCc1ccc(C(=O)NC(CC2CCCC2)C(=O)NC2CC2)s1` (stereo not drawn), the outcome in assay [1] is “inactive”. Further, the Potency result in assay [2] was “inactive”. Moreover, the Potency in assay [6] was 14.8 µM (active).
Consider `O=C(COCC(=O)N1CCN(C(c2ccccc2)c2ccccc2)CC1)Nc1ccc(Cl)cc1C(=O)O`, for which the outcome in assay [1] was “inactive”. The Potency entry in [2], in [3], in [5] and in assay [6] was “inactive” throughout. The figures for the activity in assay [7], in assay [9] and in assay [10] were -5.29%, -44.4% and -8.81%, respectively. Besides, the activity change, negative = inhibition in [8] was -4.07%.
Take `COc1ccc2[nH]c(S(=O)Cc3ncc(C)c(OC)c3C)nc2c1` (stereo not drawn): in assay [1], the outcome was “inactive”. The Potency entry in assay [2] and in assay [5] was “inactive” throughout.
As to `Cc1ccccc1-n1nc(-c2c(-c3ccc(F)cc3)nn3c2NC[C@@H](CO)C3)ccc1=O`, in [1], the outcome is “inactive”. Moreover, the Potency result in assay [2] and in assay [3] was “inactive” each time. Besides, the Potency in [4] is 6.74 µM (active).
On to `COc1ccc(CC(NC(C)=O)C(=O)O)cc1` (stereo not drawn), for which, in [11], the Potency is 50.1 µM (active). Moreover, the Potency result in assay [5] and in [6] was “inactive” throughout. The activity in [7] is -71.7%; in assay [9] it was 1.04%; in [10] it was -0.971%. Moreover, the activity change, negative = inhibition in [8] turned out to be 0%.
`CCC(C)/C=C(C)/C=C/C1=CC2=C(Cl)C(=O)C(C)(O)C(=O)C2(O)C(OC)O1` (stereo not drawn): the Potency entry in [2] was “inactive”.
Regarding `CC1OC(O[C@@H]2[C@H](O)[C@@H](OC3OC(CO)C(O)C(O)C3O)[C@H](OC(=O)[C@]34CCC(C)(C)C[C@H]3C3=CCC5[C@@]6(C)CC[C@H](O[C@@H]7O[C@H](C(=O)O)[C@@H](O)[C@H](O[C@@H]8OC[C@@H](O)[C@H](O)[C@H]8O)[C@H]7O[C@@H]7O[C@H](CO)[C@H](O)[C@H](O)[C@H]7O)[C@@](C)(C=O)C6CC[C@@]5(C)[C@]3(C)C[C@H]4O)O[C@@H]2C)C(O)C(O)C1OC1OCC(O)C(O)C1O` (stereo partly drawn), the activity change, negative = inhibition in assay [2] was -2.12% [at 12.4 µM] (inactive).
Regarding `CC(C)[C@](O)(c1ccc2cc(OC(F)F)c(OC(F)F)cc2c1)c1cn[nH]n1`, in assay [1], the outcome is “inactive”. In assay [2], the Potency entry is “inactive”.
Regarding `COCCCc1sc(-c2ccccc2)nc1C(=O)Nc1ccccc1-c1nc2cc(CN3CCCC3)cnc2s1`, the outcome in [1] is “inactive”. Moreover, the Potency entry in assay [2] was “inactive”.
Consider `Cc1cccc(-c2nn3c(c2-c2ccnc4ccc(C(N)=O)cc24)CCC3)n1`, for which, in [1], the outcome is “inactive”. For the same compound, the Potency result in [2], in [3], in assay [5] and in assay [6] was “inactive” in each case.
For `N#CN1CCC[C@@H](n2nc(-c3ccc(Oc4ccc(F)cc4F)cc3)c(C(N)=O)c2N)C1`, the outcome in [1] was “inactive”. In addition, in [2], the Potency result was “inactive”. Besides, the Potency in [6] was 16.6 µM (active).
With `O=C(/C=C/C=C/c1ccc2c(c1)OCO2)N1CCCCC1`, in [1], the outcome is “inactive”. In addition, in assay [2], the Potency result was “inactive”. In addition, the Potency in assay [4] was 10.7 µM (active).
For `C[C@@H]1O[C@@H](O[C@H]2[C@H](OC(=O)[C@]34CCC(C)(C)C[C@H]3C3=CCC5[C@@]6(C)CC[C@H](O[C@@H]7O[C@H](CO[C@@H]8OC[C@H](O)[C@H](O)[C@H]8O)[C@@H](O)[C@H](O)[C@H]7O)C(C)(C)C6CC[C@@]5(C)[C@]3(C)C[C@H]4O)OC[C@@H](O)[C@@H]2O)[C@H](O)[C@H](O[C@@H]2OC[C@](O)(CO)[C@H]2O)[C@H]1O[C@@H]1OC[C@H](O)[C@H](O[C@@H]2OC[C@@H](O)[C@H](O)[C@H]2O)[C@H]1O` (stereo partly drawn), in [2], the activity change, negative = inhibition is 2.98% [at 12.4 µM] (inactive).
With `CCOc1ccc(-c2nn3ncccc3c2-c2ccc(S(C)(=O)=O)cc2)cc1`, the Potency entry in assay [2] was “inactive”. For the same compound, the Potency in [3] is 1.07 µM (active); in [4] it was 4.77 µM (active).
The like results for `CN1CCc2cc(Cl)c(O)cc2[C@@H](c2cccc3c2OCC3)C1` were, in that order, “inactive”, 0.477 µM (active) and “inactive”.
The like results for `COc1ccc(-c2ccn(CC[C@](C)(C(=O)NO)S(C)(=O)=O)c(=O)c2)c(F)c1` were, in that order, “inactive”, “inactive” and “inactive”.
In the case of `COc1c(C)c(OCC=C(C)C)cc2c1CNC2=O`, the Potency entry in [2] is “inactive”.
As for `Cc1onc(-c2c(Cl)cccc2Cl)c1CC(=O)NCc1ccc(OCC(F)(F)F)nc1`, the Potency result in assay [2] was “inactive”. Moreover, the Potency in assay [3] is 19 µM (active); in assay [4], 2.39 µM (active).
Regarding `Nc1c(-c2ccccc2)nc(Cl)c2c(O)n[nH]c(=O)c12`, the Potency entry in [2], in [3], in assay [5] and in [6] was “inactive” each time. In addition, the Potency in assay [4] was 10.7 µM (active).
With `NC[C@H]1CCC[C@@H](CNC(=O)[C@@H](Cc2c[nH]c3ccccc23)NC(=O)N2CCC3(C=Cc4ccccc43)CC2)C1`, the Potency result in assay [2] is “inactive”. Further, the Potency in assay [3] is 10.5 µM (active); in assay [4], 1.86 µM (active).
Take `COc1ccccc1N1CCN(CCCCNC(=O)c2ccc(-c3cscn3)cc2)CC1`: the Potency entry in [2] is “inactive”. In addition, the Potency in assay [3] is 6.01 µM (active).
Turning to `CC(C)NC(=O)c1ccc(C#Cc2ccncc2)cn1`, the Potency entry in [2] and in [3] was “inactive” each time. Moreover, the Potency in [4] is 0.601 µM (active).
As for `COc1ccc(C2COc3cc(O)ccc3C2)c(O)c1OC` (stereo not drawn), in assay [2], the Potency entry is “inactive”.
In the case of `CC(=O)N[C@H](Cc1c[nH]c2ccccc12)C(=O)OCc1cc(C(F)(F)F)cc(C(F)(F)F)c1`, the Potency entry in assay [2], in [5] and in [6] was “inactive” in each case. Moreover, the figures for the Potency in assay [3] and in assay [4] were 19 µM (active) and 1.9 µM (active), respectively.
As to `Cc1nnc(-c2ccc3occ(-c4ccc(S(C)=O)cc4)c3c2)o1` (stereo not drawn), the Potency entry in [2] and in assay [3] was “inactive” each time. Besides, the Potency in assay [4] is 19 µM (active).
Regarding `Cc1nc2ccccc2c(-c2ccc3c4c(ccnc24)CCO3)c1[C@H](OC(C)(C)C)C(=O)O`, the Potency entry in [2], in [3], in assay [4], in assay [5] and in [6] was “inactive” each time.
With `N[C@@H](CC(=O)Nc1ccc(Oc2cc(F)c(F)cc2Br)cc1)C(=O)O`, the Potency result in assay [2] and in [3] was “inactive” in each case.
For the compound `COc1cccc(CN(C(=O)CC(C)(C)C)C2CC(C(=O)N3CCNCC3)N(Cc3ccc4c(c3)OCO4)C2)c1` (stereo not drawn), the Potency entry in [2] is “inactive”. Besides, the Potency in assay [3] was 26.8 µM (active).
Take `CC1(C)CC=C(C#Cc2ccccc2)c2cc(/C=C/c3ccc(C(=O)O)cc3)ccc21`: the Potency entry in assay [2], in assay [3] and in [5] was “inactive” in each case. Further, the Potency in [4] is 19 µM (active).
